Screening data as filed in PubChem.
Nrf2 block: Nrf2 pathway inhibition; A549 ARE-Fluc reporter, luciferase luminescence, 18-24 h; AID 504444; Potency, µM (doses to about 46 µM), for the others: top-dose activity change, negative = inhibition, actives largely listed as inhibitors; hit rate 2.1% among 360,000; further: potency means the concentration at half of the fitted maximal effect; on the % scale 0 is the no-effect control and ±100 the full control effect; nearly all actives have a fitted effect of over 60% in size
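Reporter: ARE-Fluc in A549. Exposure: 18-24 h, 37 °C, 5% CO2, 5% FBS OPTI-MEM. Readouts: fluorescent cytotoxicity (CellTiter-Fluor), then luminescent Nrf2 signal after BugLite.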
12-LOX inh: ALOX12 (human) lipoxygenase inhibition; P18054; purified 12hLO, xylenol orange hydroperoxide absorbance; Potency, µM (top dose mostly 108 µM), for the others: top-dose activity change, negative = inhibition, hits mostly inhibitors; hit rate 1.1% among 580,000; AID 1671190; further: potency means the concentration at half of the fitted maximal effect; on the % scale 0 is the no-effect control and ±100 the full control effect
Target sequence (P18054 whole entry, looked up): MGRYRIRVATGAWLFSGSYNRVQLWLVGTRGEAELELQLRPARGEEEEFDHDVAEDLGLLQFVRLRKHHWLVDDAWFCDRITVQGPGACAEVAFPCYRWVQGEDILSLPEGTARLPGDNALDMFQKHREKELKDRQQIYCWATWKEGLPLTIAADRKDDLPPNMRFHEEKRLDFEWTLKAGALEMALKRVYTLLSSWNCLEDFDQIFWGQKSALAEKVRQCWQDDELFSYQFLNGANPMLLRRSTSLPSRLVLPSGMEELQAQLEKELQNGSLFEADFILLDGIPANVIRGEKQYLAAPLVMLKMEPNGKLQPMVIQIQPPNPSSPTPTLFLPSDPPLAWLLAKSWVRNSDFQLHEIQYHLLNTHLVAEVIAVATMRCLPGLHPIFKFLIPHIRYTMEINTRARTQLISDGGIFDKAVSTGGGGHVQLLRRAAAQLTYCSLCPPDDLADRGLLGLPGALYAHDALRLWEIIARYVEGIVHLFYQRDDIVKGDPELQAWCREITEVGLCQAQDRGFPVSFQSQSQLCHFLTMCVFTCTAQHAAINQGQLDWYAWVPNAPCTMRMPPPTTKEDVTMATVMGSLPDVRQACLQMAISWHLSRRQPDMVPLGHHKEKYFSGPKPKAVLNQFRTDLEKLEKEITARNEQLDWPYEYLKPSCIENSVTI
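Purified human 12hLO at 150 nM in 25 mM Hepes, 0.01% Triton X-100, pH 7.0, preincubated 15 min at room temperature with compound. Reaction started with 40 uM arachidonic acid, 30 min at room temperature. Hydroperoxide measured by Fe-xylenol orange, 573/405 nm absorbance ratio.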
ERG Ets-DNA blk: ERG Ets/DNA interaction inhibition. P11308. fluorescence polarization, His-ERG Ets domain / labelled DNA. Potency, µM (top dose mostly 76.9 µM), for inactives: at the top dose FP activity, negative = inhibition, most hits filed as inhibitors. hit rate 0.028% among 370,000. AID 624246; active means well fitted inhibition curve with a large enough effect in the polarisation, with a control signal flat; inconclusive means small, poorly fitted or top-dose-only effect, or effect the other way, or a change in a side signal; inactive means no such curve, though single readings can be large or run the other way; the % refers to the polarisation;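 further: polarization taken with two DNA probes labelled with fluorescein and Texas red; potency means the concentration at half of the fitted maximal effect; % of control where 0% means no effect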
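His-tagged ERG Ets domain (1 uM in the protein solution; 300mM KCl, 50mM Tris-HCl, 1mM EDTA, 1mM DTT, pH 7.5) received compound, then a probe mix of 5 nM fluorescein-DNA and 100nM Texas-615-DNA. Fluorescence polarization was read for both dyes.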
A549 viability: counter-screen for Nrf2 inhibitors: cytotoxicity in A549 cells. A549 ARE-Fluc cells, CellTiter-Fluor viability, 18-24 h. Potency, µM (titrated, usually from 46 µM), without a hit: at the highest dose activity change, negative = cytotoxicity, actives largely listed as inhibitors. AID 504648. hit rate 0.16% among 390,000; further: potency means the concentration at half of the fitted maximal effect; on the % scale 0 is the no-effect control and ±100 the full control effect
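A549 ARE_Fluc cells in 5% FBS OPTI-MEM were exposed to compounds in concentration-response for 18-24 h at 37 deg C. Viability was read by CellTiter-Fluor fluorescence (Ex 405/Em 525) after 30 min, before the luciferase read.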
Nrf2 ARE act: activates Nrf2 signaling. AREc32 ARE-luciferase reporter (MCF7-derived line), luminescence, 24 h. Potency, µM (titrated, usually from 46.1 µM), without a hit: at the highest dose activation, hits mostly activators. hit rate 0.31% among 410,000. AID 624171; further: potency means the concentration at half of the fitted maximal effect; % of control where 0% means no effect; nearly all actives have a fitted effect of over 65% in size
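Quantitative high-throughput format: AREc32 reporter cells, 1000 per well, received compound by pin transfer and were incubated 24 hr at 37 deg C, 5% CO2, before Steady-Glo luminescence detection.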
LDHA inh: inhibitors of human lactate dehydrogenase A; P00338; purified LDHA, NADH/diaphorase-resazurin fluorescence; stronger effect = lower value; activity change, % (values are at about 110 or 230 µM); hit rate 0.15% among 480,000; AID 1347041; in the data active means activity change below about -30%; inconclusive means mostly about -25% to -30%;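 further: plate controls were DMSO wells for no effect and wells without enzyme for full effect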
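Human LDH5 at 2 nM final in Tris HCl pH 7.4 with 0.06 mM NADH and 0.2 mM pyruvate, reacted 5 minutes at room temperature. Remaining NADH coupled via diaphorase/resazurin; resorufin fluorescence read at 0 and 20 minutes, normalized to enzyme-free and DMSO wells.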
* marks the source's active call; other numbers are inactive results; ? = inconclusive; . = not tested or not shown; [ ] = another dose, or the depositor's remark. Shown are actives, neighbours in structure and some others; about 2.7% of the full set was active somewhere. Unless noted, the call rests on the fitted dose curve; in most records, active means well fitted curve in the direction sought with a large enough effect; inconclusive means small, poorly fitted or top-dose-only effect, or another doubt; inactive means no such curve, though single readings can be large; an effect the other way counts as inactive or inconclusive.

SMILES	Nrf2 block	12-LOX inh	ERG Ets-DNA blk	A549 viability	Nrf2 ARE act	LDHA inh
c1cc2cc(-c3c(-c4ccc5c(c4)OCO5)noc3-c3ccsc3)ccc2[nH]1	-16%	-18%	0%	-3%	19%	-6
CCOc1nc2ccccc2nc1N1CCC(C(=O)NCc2ccc(C)cc2)CC1	.	?	.	.	.	3
CC(OC(=O)c1cccc(S(=O)(=O)N2CCCCC2)c1)C(=O)N1CCc2ccccc21 (stereo not drawn)	.	7%	.	.	.	5
Cc1ccccc1CNc1ncnc2ccccc12	.	20%	.	.	.	0
CCNc1nc2ccccc2nc1C(C#N)S(=O)(=O)c1ccc(C)c(C)c1 (stereo not drawn)	.	14µM*	.	.	.	-9
CCn1c(SCC(=O)Nc2nc3ccc(C)cc3s2)nc2c(c1=O)SC(C)C2 (stereo not drawn)	18µM*	.	1%	?	3%	-8
O=C(c1noc(-c2ccc(F)cc2)n1)N1CCN(c2ccccc2)CC1	.	23%	.	.	.	.
CC(=O)c1c(N2CCN(Cc3ccccc3)CC2)[nH]c(-c2ccccc2)nc1=S	8%	40µM*	-7%	-14%	0%	0
COc1cccc(NC(=O)N2CCN(c3nc(C)cc(Nc4ccc(C)cc4)n3)CC2)c1	.	-13%	.	.	.	11
Cc1cc2nc(-c3ccco3)c(Cc3cccc(Cl)c3)n2c(C)c1Br	.	?	.	.	?	4
Cc1ccc(NC(=O)CN2C(=O)NC3(CCCCC3)C2=O)cc1S(=O)(=O)N1CCOCC1	-22%	-7%	13%	-6%	0%	-3
Clc1ccc(CNCCN2CCCC2)cc1	.	?	.	.	.	0
O=C(O)C/C(=C/c1cccc(Br)c1)c1nc2ccccc2s1	.	28µM*	.	.	.	-2
CCC(C)(C)NC(=O)/C=C/c1cccc(C#N)c1	.	7%	.	.	.	0
COc1cccc(OC)c1C(=O)Nc1cccc(-c2nc3ccc(C)cc3o2)c1	.	-20%	.	.	.	1
Cc1ccc(C(=O)c2sc(Nc3cccc(F)c3)nc2N)c(C)c1	.	?	.	.	.	8
Oc1c(Br)cc(Br)c(/C=N/n2c(-c3ccccc3)n[nH]c2=S)c1Br	25%	18µM*	-3%	0%	10%	-15
CCOC(=O)C(=Cc1ccc(-c2ccsc2C(=O)OC)o1)C(=O)OCC	-24%	-13%	9%	-20%	?	-1
S=c1[nH]c(-c2ccc(Cl)cc2Cl)cs1	.	13µM*	.	.	.	0
CNc1sc(C(C)=O)cc1C	.	13µM*	.	.	.	-1
COc1ccc([C@H]2CC(=O)C=C(c3ccc(C(F)(F)F)c(C(F)(F)F)c3)C2)cc1OC	?	-11%	-5%	4%	2%	0
O=C(O)c1c(Cl)c(Cl)c(Cl)c(Cl)c1C(=O)N1CCOCC1	-3%	11µM*	1%	-8%	0%	-7
O=C(Nc1ccc2c(c1)OCO2)N1CCN(c2ncc(C(F)(F)F)cc2Cl)CC1	9.2µM*	?	-1%	-9%	3%	6
N=C(N)c1cccc(COc2ccccc2)c1	.	5%	.	.	.	-4
CCn1c(CCCOc2ccc(Cl)cc2C)n[nH]c1=S	.	18µM*	.	.	.	-2
SMILES	Nrf2 block	12-LOX inh	ERG Ets-DNA blk	A549 viability	Nrf2 ARE act	LDHA inh
S=C(NCCCc1ccccc1)NC1CCCCC1	22%	45µM*	-1%	10%	0%	1
Oc1cccc(/C=C/c2ccc3cccc(O)c3n2)c1	-4%	0%	3%	-3%	4.5µM*	14
O=C(Nc1nnc(-c2ccco2)o1)c1ccc(S(=O)(=O)N2CCCC2)cc1	?	10%	-3%	-11%	-1%	0
COc1ccc(C(=O)CCC(=O)OCC(=O)c2ccc3c(c2)OCCO3)cc1	.	-8%	.	.	.	5
O=C(/C=C/c1ccccc1)c1cc(Br)ccc(=O)c1O	18µM*	?	14%	?	?	2
CC(C)(C)NC(=O)CN1CCN(c2cccc(F)c2C#N)CC1	.	4%	.	.	.	-6
CS(=O)(=O)Nc1ccc(-c2csc(NC3CC3)n2)cc1	.	10µM*	.	.	.	6
O=C(NN=Cc1c(O)ccc2ccccc12)c1ccncc1	26µM*	?	-1%	?	0%	12
CCOC(=O)c1ccc(N2C(=O)c3n[nH]c(-c4ccco4)c3C2c2cccc(F)c2)cc1 (stereo not drawn)	21µM*	-20%	-7%	?	-3%	5
C=C(C)C(=O)Oc1ccc(N=Nc2ccc(C)cc2)ccc1=O	?	22µM*	19%	?	?	9
COc1ccc(OC)c(S(=O)(=O)Nc2ccc(-c3ccc(N4CCC(C)CC4)nn3)cc2)c1	.	8.9µM*	.	.	.	16
COc1ccc(-c2cnc(SCC(=O)Nc3ccc4c(c3)OCO4)n2Cc2ccco2)cc1	?	0%	-5%	-13%	8%	-7
S=C(NCc1ccco1)NCc1ccco1	7%	32µM*	2%	-2%	0%	-5
Nc1nc(N2CCN(Cc3ccccc3)CC2)n[nH]1	1%	5%	35µM*	4%	2%	-7
O=C(Nc1c(-c2ccccc2)nc2ccccn12)c1ccccc1	-16%	8%	-10%	-14%	0%	-6
O=C(/C=C/Nc1ccc(F)cc1F)c1ccco1	?	-11%	2%	?	6.3µM*	5
S=C(N/N=C/c1cccs1)NC1CC2CCC1C2 (stereo not drawn)	11%	?	3%	1%	15%	-3
C1CNC(CN2CCOCC2)C1 (stereo not drawn)	.	8.9µM*	.	.	.	3
CN(C)C(CNC(=O)c1cc(-c2ccco2)nc2ccccc12)c1ccccc1 (stereo not drawn)	?	10µM*	-2%	-11%	13µM*	2
Cc1ccc(C)c(-c2nn(CC(=O)Nc3ccccc3F)c(=O)c3c2CCCC3)c1	.	-23%	.	.	.	8
O=C(c1[nH]nc2c1CCc1ccccc1-2)N1CCC(c2noc(-c3ccccn3)n2)C1 (stereo not drawn)	.	8%	.	.	.	.
COC(=O)C1=C(C)N(Cc2ccc(Cl)cc2)C(=S)NC1c1ccc(Br)cc1 (stereo not drawn)	.	32µM*	.	.	.	.
CC(C)(C)c1cc(CN(CCO)CCO)cc(C(C)(C)C)c1O	.	16µM*	-1%	0%	3%	17
